Measurements reported in PubChem BioAssay AID485395 (ICCB-Longwood Screening Facility, Harvard Medical School, 2010).
About 55 (0.05%) of roughly 120,000 compounds were called active. Many of the other results were omitted from the sample, so actives are more common in it than they were. A number with no mark means an inactive call. No stated cut-off is given here; in the data, active means inhibition above about 25% (passing the limit was not always enough); inactive means the rest.

The compounds below were run on replicative DNA helicase (DnaC/DnaB), Staphylococcus aureus (assay: S. aureus DnaC helicase unwinding inhibition – biochemical, fluorescence unwinding readout, primary screen (AID 485395;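 further: 0% = mean of negative control wells and 100% = mean of positive control wells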)). Details: purified S. aureus helicase, fluorescence unwinding assay; hits give high values; concentration not given here.

Row | SMILES | inhibition
1 | COc1ccc(/C=C2\Oc3cc(OC(=O)c4ccc(F)cc4)ccc3C2=O)cc1 | 5%
2 | CCOC(=O)c1cnc2c(C)cc(C)cc2c1NCCN(C)C | 13%
3 | COC(CNC(=O)C1CCC(CNS(=O)(=O)c2ccc(C)cc2)CC1)OC (stereo not given) | 9%
4 | CCc1ccc(C(=O)C(C)Sc2nnc(-c3ccccc3)o2)cc1 (stereo not given) | -5%
5 | CCCSc1nnc(Nc2ccccc2OC)s1 | -21%
6 | O=C(O)c1cccc(S(=O)(=O)NCC(F)(F)F)c1 | 18%
7 | Cc1cc(CNCc2nnc3ccccn23)c(C)n1-c1ccnn1C(C)C | 7%
8 | NC(=O)C1CCN(C(=O)COc2ccc(Cl)cc2Cl)CC1 | 0%
9 | COCCNC(=O)Cn1cc(/C=C2\C(=O)NC(=O)N(C3CCCCC3)C2=O)c2ccccc21 | -31%
10 | CN(C)c1ccc(NC(=O)CSc2nnc(C3CC3)n2N)cc1 | -15%
11 | CN1C2=C(C(=O)CCC2)C(c2ccc(O)c(Cl)c2)C2=C1CCCC2=O | 10%
12 | NC(=O)CCc1nc(-c2ccccc2)no1 | -4%
13 | COCCN(Cc1nc2ccccc2c(=O)[nH]1)C(=O)C1=NN(c2cccc(C)c2)C(=O)CC1 | 4%
14 | Cc1ccc(C)c(OC(=O)NC(C)(C(F)(F)F)C(F)(F)F)c1C | 1%
15 | CC(=O)Nc1ccc(NC2SC(=O)NC2=O)cc1 (stereo not given) | 7%
16 | Cc1cccc(NC(=O)CNC(=O)c2ccc3c(=O)[nH]c(CN4CCOCC4)nc3c2)c1C | 5%
17 | [O-][n+]1ccccc1SC1=COCCC1 | 8%
18 | N#Cc1ccc(OCC(=O)N2CCN(c3ccc(O)cc3)CC2)cc1 | 12%
19 | CC1CC(=O)Nc2ccccc2N1C(=O)CSc1ccc2c(c1)OCCCO2 (stereo not given) | 15%
20 | Cc1nn(Cc2ccc(Cl)cc2)c(C)c1NC(=O)COCc1cc(-c2cccs2)on1 | -15%
21 | CCOc1ccc(NC(=O)Cn2c(=O)n(CC(=O)NC3CCCC3)c(=O)c3ccccc32)cc1 | -11%
22 | OCc1nc2ccccc2n1CC1CC1(Cl)Cl (stereo not given) | -17%
23 | COc1ccc(OC)c(NC(=O)CSc2nccn2-c2cccc(Cl)c2)c1 | 3%
24 | c1ccc(CCNCc2cn[nH]c2-c2cccs2)cc1 | -16%
25 | NC(=O)C12CC3CC(CC(Cl)(C3)C1)C2 | -9%
26 | COc1ccc(C(=O)n2c(SC)nc3ccccc32)cc1OC | -17%
27 | NC(=O)C1CCN(C(=O)CSCc2ccc(Br)cc2)CC1 | 5%

Row | SMILES | inhibition
28 | Nc1cc(N)cc(C(F)(F)C(F)(F)C(F)(F)F)c1 | 23%
29 | CCn1nc(C(=O)OCCCCN2C(=O)c3ccccc3C2=O)c2ccccc2c1=O | -20%
30 | Cc1[nH]n(-c2ccccc2)c(=O)c1CCC#N | -6%
31 | CCCN(CC1CC1)C(=O)CSc1nc(N)cc(N)n1 | 27%
32 | O=C(CSc1ccc2nnc(-c3cccc(F)c3)n2n1)NCc1ccccc1 | -3%
33 | N#Cc1c(N)nc2c(c1N)CC(=O)N2c1ccccc1 | -11%
34 | CCC(Sc1nnc(-c2cc3occc3n2C)n1-c1ccccc1C)C(=O)Nc1ccc(C)cc1 (stereo not given) | 10%
35 | CC1=NN(C(N)=S)C(=O)C1 | -7%
36 | CCCc1nnc(SCC(=O)N2CCCC2)n1CCOC | 3%
37 | Cc1cc(F)ccc1S(=O)(=O)Nc1ccccc1C(=O)OCC(=O)N1CCCC1=O | 4%
38 | O=S1(=O)CC=C(S(=O)(=O)c2ccccc2)C1 | 2%
39 | CC(C)c1ccc(N=Cc2cccs2)cc1 | 21%
40 | COC(=O)c1sc(NC(=O)Cn2cnc3sccc3c2=O)c(C(=O)OC)c1C | -7%
41 | COCCN1Cc2cccc(C(=O)NCc3ccco3)c2C1=O | -9%
42 | CCOC(=O)c1c(CN2CCN(CC#N)CC2)n(-c2ccccc2)c2ccc(O)cc12 | -1%
43 | CC1(C)C=C(C(=O)N2CCCCC2)C(C)(C)N1 | 5%
44 | CC(=O)Nc1ncc(Cc2ccc(C)cc2)s1 | 7%
45 | Cc1cc(=O)n(-c2cccc(C(F)(F)F)c2)[nH]1 | -1%
46 | NNC(=O)CNC(=O)c1cccc2ccccc12 | 17%
47 | CCNC(=O)C1CCN(c2ncnc3c2nc2n3CCCCC2)CC1 | -22%
48 | Cc1c(/C=N/NC(N)=S)c2ccccc2n1C | -2%
49 | CC1=Nc2nc(N3CC(C)OC(C)C3)c(C#N)c3c4c(nc(c23)N1)N(c1ccccc1)C(=O)C4 (stereo not given) | 54% (active)
50 | Cc1cc(C)c2nc(-c3ccco3)cc(C(=O)O)c2c1 | 5%
51 | O=S1(=O)CCC(n2nnnc2-c2ccc(Cl)cc2)C1 (stereo not given) | 13%
52 | NC(=O)COC(=O)/C=C/c1ccc(S(=O)(=O)N2CCOCC2)cc1 | -10%
53 | O=C1NC(c2ccccn2)Nc2sc3c(c21)CCCC3 (stereo not given) | 9%
54 | COc1ccc(/C=C/C(=O)CC(=O)c2ccccc2O)cc1 | -17%

Row | SMILES | inhibition
55 | CCOC(=O)c1sc2nc(CN3CCCCC3)nc(NC3CC3)c2c1C | 16%
56 | COc1ccc(NC(=O)c2ccoc2COc2ccc(C)cc2)cc1 | 0%
57 | CC(C)N(C(=O)CSc1nnc2sc3ccccc3n12)C(C)C | 7%
58 | O=C(CN1CCC(c2nc(-c3ccncc3)n[nH]2)CC1)N1CCN(c2ccccc2F)CC1 | -6%
59 | O=C(COC(=O)C1CC1)c1ccccc1Br | -9%
60 | Cc1ccc(CN(C)C(=O)c2n[nH]c3ccccc23)o1 | -4%
61 | N#CNc1nc2ccccc2nc1Cl | 2%
62 | CN1CCN(C(=O)c2ccc(-c3ccc(Br)cc3)o2)CC1 | -25%
63 | CCCNc1cc(C)nc2nc(-c3ccc(OC)cc3)nn12 | 12%
64 | CCCCSc1nc2ccccc2[nH]1 | -5%
65 | CCOC(=O)Cc1sc(NC(C)=O)nc1-c1ccccc1 | -9%
66 | O=C(NC(c1ccccc1)c1ccccc1)C1COC2C=CC=CC2O1 (stereo not given) | 5%
67 | Cc1ccc(O)c(NC(=O)c2cccs2)c1 | 8%
68 | Cc1noc(N)c1C(=O)OCc1ccc(COC(=O)c2c(C)noc2N)cc1 | -28%
69 | NC(=O)CN1CCN(Cc2cccc3ccccc23)CC1 | 3%
70 | CCc1ccccc1NC(=O)Cn1ncc2c(=O)oc3ccccc3c21 | 4%
71 | CCS(=O)(=O)N1CCC(C(=O)OCC(=O)c2cc(C)n(C(C)C)c2C)CC1 | -5%
72 | CCOC(=O)c1cnc2c(C)c(C)ccc2c1NCCCN(C)C | 65% (active)
73 | C1=C(c2ccccc2)Nc2ncnn2C1c1ccco1 (stereo not given) | -1%
74 | COCc1cc(C)nc(SCC(=O)NC2C3CC4CC(C3)CC2C4)c1C#N (stereo not given) | 1%
75 | COc1ccc(C)cc1NC(=O)CSC1CCCC1 | -1%
76 | COc1ccc(/C=C2\Oc3ccccc3N(CC(=O)N3CCOCC3)C2=O)cc1 | 5%
77 | Cc1cc(C)cc(NC(=O)N2CCC3(CC2)OCCO3)c1 | 24%
78 | Cc1nc(-c2cccs2)sc1C(=O)Nc1ccccc1 | -5%
79 | Cc1ccc(C)c(C(C)NC(=O)Cc2c(C)noc2C)c1 (stereo not given) | -13%
80 | O=C(NCc1ccccc1)N1CCC(CN2CCCCC2)CC1 | 4%
81 | COC(=O)N/N=C(\C)c1ccc2c(c1)Nc1ccccc1S2 | 8%

Row | SMILES | inhibition
82 | CCn1c(CNC(=O)c2ccncc2)cc2ccccc21 | 7%
83 | COC(CNC(=O)c1c[nH]c2ccc(S(=O)(=O)N(C)c3ccc(C(C)C)cc3)cc2c1=O)OC | -3%
84 | N#Cc1cccc(OCC(=O)NCC(F)(F)F)c1 | 12%
85 | Clc1cccc2c(N3CCN(Cc4ccccc4)CC3)cnnc12 | 17%
86 | COc1ccc(Cc2nn3c(C(C)(C)C)nnc3s2)cc1OC | -4%
87 | Nc1nc(N)nc(SCC(=O)N2N=C(c3ccc4ccccc4c3)CC2c2ccccc2)n1 (stereo not given) | -3%
88 | O=C1CCCc2c1cnn2-c1ccccc1 | -10%
89 | O=C(NCC1CCCO1)c1ccc2c(=O)n3c(nc2c1)CCCCC3 (stereo not given) | 2%
90 | COc1nc(-c2ccccc2)ccc1-c1noc(C(C)C)n1 | 2%
91 | CC(=O)Nc1nonc1Nc1csc(CC#N)n1 | -1%
92 | COc1cccc(C2NC(=O)NC(C)=C2C(=O)c2ccccc2)c1 (stereo not given) | -13%
93 | CCOCc1c[nH]c(=O)[nH]c1=O | 4%
94 | CN(Cc1ccccc1)S(=O)(=O)c1ccc2c3c(cccc13)C(=O)N2 | 5%
95 | COc1cc(OC)c(OC)cc1CN1CCN(c2ccccc2F)CC1 | 10%
96 | NNC(=O)CCCc1nc2ccccc2s1 | 4%
97 | CCN(CC)C(=O)c1ccc(CS(=O)c2cccc(Cl)c2)o1 (stereo not given) | 24%
98 | Cc1ccc(-c2cc(C(=O)N3CCCCC3C)[nH]n2)cc1C (stereo not given) | -28%
99 | Nc1c(C(=O)Nc2ccccc2C(F)(F)F)sc2[nH]c(=O)c(C(=O)O)cc12 | 15%
100 | Cc1nc2ncnn2c(C)c1CCC(=O)N(Cc1cccnc1)c1ccc2c(c1)OCO2 | -82%
101 | CCSc1nnc(SCC(=O)c2ccc(OC)cc2OC)s1 | -4%
102 | Cc1cc(NC(=O)COC(=O)C2=COCCO2)n(-c2ccccc2)n1 | 4%
103 | CCOc1ccc2nc(NC(=O)c3ccccc3OC)sc2c1 | -8%
104 | COc1ccc(-n2nc(C(=O)NCC(=O)N3CCOCC3)c3ccccc3c2=O)cc1 | -25%
105 | O=C(N/N=C/c1ccc(F)cc1)c1n[nH]c2c1CCC2 | 15%
